These results are taken from the antibiotic and cytotoxicity screens of Wong et al. (2023).

In all, about 39,000 compounds went through this assay and about 3,300 (8.5%) were called active. Shown is part of a subset that was picked to be rich in actives.

The experiment deals with HepG2. Briefly: cytotoxicity call (relative viability < 0.9). Conditions: 10 µM.
On to `COCCOC(=O)N1C(=O)[C@@]2(c3cc(C#CCCO)ccc31)[C@H](c1ccccc1OCCO)N1[C@H](c3ccccc3)[C@H](c3ccccc3)OC(=O)[C@H]1[C@@H]2C(=O)N1CCc2cc(OC)c(OC)cc2C1`, for which the cytotoxicity call was “inactive”.

For `CCOc1ccc(NC(=O)CC(C)O)cc1` (stereo unspecified), the cytotoxicity call is “inactive”.

Take `C[C@@H]1CCCCO[C@@H](CN(C)C(=O)NC2CCCCC2)[C@@H](C)CN([C@H](C)CO)C(=O)c2cc(NC(=O)c3ccccc3)ccc2O1`: the cytotoxicity call is “inactive”.

On to `CN1C(=O)Cc2cc(NS(C)(=O)=O)ccc21`, for which the cytotoxicity call was “inactive”.

On to `Cc1cn([C@@H]2C[C@H](O)[C@@H](CO)O2)c(=O)[nH]c1=O`, for which the cytotoxicity call is “inactive”.

For the compound `C[C@@H]1CCCCO[C@H](CN(C)C(=O)CCC(F)(F)F)[C@@H](C)CN([C@H](C)CO)C(=O)c2cc(NC(=O)CCC(F)(F)F)ccc2O1`, the cytotoxicity call was “inactive”.

In the case of `CCCc1ncc(C[n+]2ccccc2C)c(N)n1.[Cl-]`, the cytotoxicity call was “inactive”.

As to `C[C@H](CO)N1C[C@H](C)[C@@H](CN(C)CC2CCCCC2)Oc2ccc(NC(=O)Cc3cn(C)c4ccccc34)cc2C1=O`, the cytotoxicity call was “inactive”.

For `COc1ccc(cc1)S(=O)(=O)N1C[C@]2(C1)CN([C@@H](CO)c1c2c2ccc(cc2n1C)OC)C(=O)c1cccnc1`, the cytotoxicity call is “inactive”.

Turning to `CNC[C@@H]1Oc2ccc(NC(=O)Cn3cnnn3)cc2CC(=O)N([C@@H](C)CO)C[C@H]1C`, the cytotoxicity call was “active”.

With `O=C(Cc1nn[nH]n1)NS(=O)(=O)c1ccccc1`, the cytotoxicity call is “inactive”.

For the compound `C[C@@H]1CCCCO[C@@H](CN(C)C(=O)Cc2ccccc2)[C@@H](C)CN([C@H](C)CO)C(=O)c2cc(NS(=O)(=O)c3ccc(F)cc3)ccc2O1`, the cytotoxicity call is “inactive”.

In the case of `CCCC(=O)Nc1ccc2c(c1)C(=O)N(C)C[C@@H](OC)[C@@H](C)CN(Cc1ccc(-c3ccccn3)cc1)[C@H](C)CO2`, the cytotoxicity call was “inactive”.

Take `Cc1cc(N)c2ccccc2[n+]1CCCCCCCCCC[n+]1c(C)cc(N)c2ccccc21.[Cl-].[Cl-]`: the cytotoxicity call was “active”.

As to `C[C@@H]1CN([C@H](C)CO)C(=O)c2cc(C#CCN(C)C)cnc2O[C@@H]1CN(C)C(=O)CCN1CCCCC1`, the cytotoxicity call was “inactive”.

For the compound `CC(C)NC(=O)N(C)C[C@@H]1Oc2ccc(NC(=O)CCN3CCOCC3)cc2C(=O)N([C@@H](C)CO)C[C@@H]1C`, the cytotoxicity call is “inactive”.

Take `C[C@H](CO)N1C[C@H](C)[C@H](CN(C)Cc2ccc(Cl)c(Cl)c2)Oc2ccc(NC(=O)Nc3cccc4ccccc34)cc2C1=O`: the cytotoxicity call was “active”.

On to `Cc1noc(C)c1S(=O)(=O)N(C)C[C@H]1OCCCC[C@H](C)Oc2ccc(N(C)C)cc2C(=O)N([C@H](C)CO)C[C@@H]1C`, for which the cytotoxicity call was “inactive”.

With `C[C@@H]1CN([C@@H](C)CO)S(=O)(=O)c2ccc(C#CC3CCCCC3)cc2O[C@H]1CN(C)C(=O)Cc1ccncc1`, the cytotoxicity call was “inactive”.

Turning to `C[C@@H]1CN([C@H](C)CO)C(=O)Cc2cc(NC(=O)Nc3ccc(C(F)(F)F)cc3)ccc2O[C@@H]1CN(C)Cc1ccncc1`, the cytotoxicity call was “active”.

In the case of `COc1cc2c(Oc3ccc(NC(=O)C4(C(=O)Nc5ccc(F)cc5)CC4)cc3F)ccnc2cc1OCCCN1CCOCC1`, the cytotoxicity call is “active”.

As for `COc1cc(C=CC(=O)O)ccc1O`, the cytotoxicity call was “inactive”.

In the case of `C[C@@H]1CN([C@H](C)CO)C(=O)c2cc(NS(=O)(=O)c3cccs3)ccc2O[C@@H]1CN(C)C(=O)Nc1cccc2ccccc12`, the cytotoxicity call is “inactive”.

Regarding `C[C@H](CO)N1C[C@H](C)[C@@H](CN(C)Cc2ccc(C(F)(F)F)cc2)Oc2ccc(NC(=O)Nc3ccc4c(c3)OCO4)cc2CC1=O`, the cytotoxicity call is “inactive”.

Consider `COc1ccc(-c2cc(=O)c3ccccc3o2)cc1`, for which the cytotoxicity call is “inactive”.

Regarding `NC[C@@H]1O[C@H](C23CC4CC(CC(C4)C2)C3)Cc2c1ccc(O)c2O`, the cytotoxicity call was “inactive”.

`C[C@H](CO)N1C[C@H](C)[C@@H](CN(C)S(=O)(=O)c2ccc(Cl)cc2)Oc2ccc(NC(=O)Cn3cnnn3)cc2C1=O`: the cytotoxicity call was “inactive”.

On to `C[C@H]1CN([C@@H](C)CO)C(=O)Cc2cc(NC(=O)Nc3ccc(C(F)(F)F)cc3)ccc2O[C@H]1CN(C)C(=O)Nc1ccc(F)cc1`, for which the cytotoxicity call is “active”.

For the compound `C[C@H]1CCCCO[C@H](CN(C)C(=O)Nc2ccc(C(F)(F)F)cc2)[C@@H](C)CN([C@@H](C)CO)C(=O)c2cc(NC(=O)Nc3ccc(F)cc3)ccc2O1`, the cytotoxicity call was “inactive”.

Regarding `C[C@@H]1CCCCO[C@H](CN(C)C(=O)Nc2ccccc2)[C@H](C)CN([C@H](C)CO)C(=O)c2cc(NC(=O)CCC(F)(F)F)ccc2O1`, the cytotoxicity call was “inactive”.

`C[C@@H]1CCCCO[C@H](CN(C)C(=O)NC2CCCCC2)[C@H](C)CN([C@H](C)CO)C(=O)c2cc(NC(=O)Nc3ccc(C(F)(F)F)cc3)ccc2O1`: the cytotoxicity call was “inactive”.

On to `COc1ccc(S(=O)(=O)N(C)C[C@@H]2Oc3ccc(NS(=O)(=O)c4c(C)noc4C)cc3CC(=O)N([C@H](C)CO)C[C@@H]2C)cc1`, for which the cytotoxicity call was “inactive”.

For the compound `Nc1ncnc2c1ncn2[C@H]1O[C@H](COP(=O)(O)O)[C@@H](O)[C@H]1O`, the cytotoxicity call is “inactive”.

As for `Nc1ncnc2c1ncn2[C@@H]1O[C@H](COP(=O)(O)OP(=O)(O)OP(=O)(O)OP(=O)(O)OC[C@H]2O[C@@H](n3cnc4c(N)ncnc43)[C@H](O)[C@@H]2O)[C@@H](O)[C@H]1O`, the cytotoxicity call was “active”.

Turning to `COCC(=O)N(C)C[C@H]1Oc2cc(C#Cc3ccccc3)ccc2S(=O)(=O)N([C@H](C)CO)C[C@H]1C`, the cytotoxicity call is “inactive”.

With `COc1ccccc1-c1cnc2c(c1)C(=O)N([C@H](C)CO)C[C@H](C)[C@H](CN(C)C(=O)c1cccnc1)O2`, the cytotoxicity call is “inactive”.

Turning to `CC(C)NC(=O)Nc1ccc2c(c1)C(=O)N([C@@H](C)CO)C[C@H](C)[C@@H](CN(C)Cc1ccc(Cl)c(Cl)c1)OCCCC[C@H](C)O2`, the cytotoxicity call was “inactive”.

With `COc1ccc(COC[C@]23NC(=O)N[C@H](c4ccccc4O2)[C@H]3COC(=O)NCCCCCC(=O)NO)cc1`, the cytotoxicity call was “inactive”.

Regarding `CC(C)NC(=O)Nc1ccc2c(c1)C(=O)N([C@@H](C)CO)C[C@H](C)[C@@H](CN(C)S(=O)(=O)c1cn(C)cn1)OCCCC[C@H](C)O2`, the cytotoxicity call was “inactive”.

In the case of `O=C(C[C@H]1CC[C@@H]2[C@H](COC[C@H](O)CN2C(=O)Nc2cccc(F)c2)O1)NCc1ccccc1Cl`, the cytotoxicity call was “inactive”.

Take `O[C@H]1CCN(c2nccs2)C1`: the cytotoxicity call was “inactive”.

Consider `COc1ccc(S(=O)(=O)N(C)C[C@@H]2Oc3ccc(NC(=O)Nc4cc(Cl)cc(Cl)c4)cc3CC(=O)N([C@@H](C)CO)C[C@@H]2C)cc1Cl`, for which the cytotoxicity call was “active”.

For `C[C@H](CO)N1C[C@H](C)[C@@H](CN(C)S(=O)(=O)c2ccccc2F)Oc2ncc(C#Cc3ccccc3)cc2C1=O`, the cytotoxicity call was “inactive”.

Regarding `CC(O)C(=O)O.CCOc1ccc2nc3cc(N)ccc3c(N)c2c1`, the cytotoxicity call is “active”.

As for `C[C@@H]1CN([C@H](C)CO)C(=O)c2cc(NS(C)(=O)=O)ccc2O[C@H]1CN(C)C(=O)Nc1ccc(C(F)(F)F)cc1`, the cytotoxicity call is “inactive”.

Regarding `CC(C)NC(=O)Nc1ccc2c(c1)C(=O)N([C@@H](C)CO)C[C@H](C)[C@@H](CN(C)C(=O)Nc1ccc(F)cc1)OCCCC[C@@H](C)O2`, the cytotoxicity call was “inactive”.

With `C[C@@H]1CCCCO[C@@H](CN(C)C(=O)Nc2ccccc2)[C@@H](C)CN([C@@H](C)CO)C(=O)c2cc(NC(=O)Nc3ccccc3)ccc2O1`, the cytotoxicity call is “inactive”.

In the case of `COc1ccc([Si](C)(C)[C@@H]2[C@@H](CCn3cc(CCO)nn3)O[C@]3(C(=O)N(Cc4cccc(N5C(=O)c6cccc7cccc5c67)c4)c4ccccc43)[C@H]2C)cc1`, the cytotoxicity call was “active”.

Turning to `C[C@@H]1CCCCO[C@@H](CN(C)Cc2ccc(Cl)c(Cl)c2)[C@@H](C)CN([C@@H](C)CO)C(=O)c2cc(NC(=O)Nc3ccc(F)cc3)ccc2O1`, the cytotoxicity call is “active”.

As to `COc1ccc(COC[C@]23Oc4ccccc4[C@H]([C@H]2CO[Si](C)(C)C(C)(C)C)N(C(=O)CC(C)=O)C(=O)N3C)cc1`, the cytotoxicity call is “inactive”.

As to `CC(C)NC(=O)N(C)C[C@H]1OCCCC[C@H](C)Oc2ccc(NC(=O)C3CCCCC3)cc2C(=O)N([C@H](C)CO)C[C@H]1C`, the cytotoxicity call was “inactive”.

Turning to `Cc1ccc(S(=O)(=O)N(C)C[C@@H]2OCCCC[C@H](C)Oc3ccc(NS(=O)(=O)c4ccc(Cl)cc4)cc3C(=O)N([C@@H](C)CO)C[C@@H]2C)cc1`, the cytotoxicity call was “active”.

Consider `C[C@@H]1CN([C@H](C)CO)C(=O)Cc2cc(NC(=O)CCCCCC(=O)Nc3ccccc3N)ccc2O[C@H]1CN(C)Cc1ccc(Oc2ccccc2)cc1`, for which the cytotoxicity call was “inactive”.

Regarding `C[C@H]1CCCCO[C@H](CN(C)Cc2ccccc2)[C@@H](C)CN([C@@H](C)CO)C(=O)c2cc(NS(=O)(=O)c3ccc(Cl)cc3)ccc2O1`, the cytotoxicity call is “inactive”.

On to `COc1ccc(S(=O)(=O)Nc2ccc3c(c2)CC(=O)N([C@H](C)CO)C[C@@H](C)[C@H](CN(C)Cc2ccc(Oc4ccccc4)cc2)O3)cc1`, for which the cytotoxicity call is “active”.

In the case of `C[C@H](CO)N1C[C@H](C)[C@H](CN(C)Cc2ccc(-c3ccccc3)cc2)Oc2ccc(NC(=O)Nc3ccc(C(F)(F)F)cc3)cc2CC1=O`, the cytotoxicity call is “active”.
